HCMV inh: inhibitors of human cytomegalovirus; HFF cells, HCMV-luciferase reporter, 72 h; active compounds read low; activity change, negative = inhibition, % at 57.5 µM; hit rate 4.5% among 410,000; AID 1259415; in the data active = activity change below about -60%; inconclusive = no clear call, values can overlap the other calls; inactive = above about -39%
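Inhibition of viral replication was scored as loss of reporter luminescence in HFFs infected with HCMV-luciferase (MOI 1 PFU/cell) for 72 h; compounds tested at 2 doses, normalized to buffer and Salinomycin controls.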
Pf growth 48h: inhibits P. falciparum growth in the first generation, 48 h; P. falciparum luciferase growth in erythrocytes, 48 h; Potency, µM (highest dose often 28.7 µM), usual class: inhibitors; hit rate 5.9% among 310,000
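Luciferase-expressing parasites in RBCs, 2% Hct / 0.1% parasitemia final; RPMI 1640 + 0.5% Albumax; 37 C, 5% CO2, one generation; luminescence read-out, lower signal = inhibition.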
Pf growth 96h: P. falciparum growth inhibition at 96 hours | hit rate 6.9% among 320,000 | Potency, µM (top dose mostly 28.7 µM), actives largely listed as inhibitors | P. falciparum luciferase reporter growth, 96 h
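Cell-based qHTS: luciferase-tagged P. falciparum in erythrocytes (2% hematocrit, 0.05% parasitemia final) incubated with compounds for 96 hours, 37 C, 5% CO2; luciferase detection reagent then added and luminescence measured.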
SARS PLpro yeast: blocks SARS-CoV papain-like protease in a yeast assay; Potency, µM (top dose mostly 32.9 µM), usual class: activators; hit rate 0.19% among 330,000; S. cerevisiae expressing SARS-CoV PLpro, growth rescue; calls by dose curve; also: nearly all actives have a fitted effect of over 55% in size
Sm TGR block: S. mansoni TGR enzyme inhibition; Q962Y6; purified TGR, DTNB reduction, TNB absorbance 405 nm; Potency, µM (titrated, usually from 114 µM), actives largely listed as inhibitors; hit rate 3% among 360,000; AID 485364; also: nearly all actives have a fitted effect of over 60% in size
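Kinetic colorimetric format: TGR-catalysed, NADPH-driven DTNB reduction monitored via TNB absorbance. Enzyme dispensed at 20 nM; compound exposure 15 min at room temperature before reaction start.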
HCV inhibitor: HCV inhibition. Huh7.5.1 HCVcc-Cre infection, luciferase reporter, 44 h. Potency, µM (series often up to 41.8 µM), hits mostly inhibitors. hit rate 3.4% among 340,000
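HCVcc-Cre virus at an moi near 0.5 was added right after compound to cells cultured 4 h from seeding (1,000 cells/well). Luciferase activity was determined 44 h later, 15 min after substrate addition at RT.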
Numbers stand for hits. Most compounds without a hit are left out; they make up all but 15% or so of the library. Unless noted, calls follow the shape of the dose curve; as a rule, active = well fitted curve in the direction sought with a large enough effect; inconclusive = small, poorly fitted or top-dose-only effect, or another doubt; inactive = no such curve, though single readings can be large; an effect the other way counts as inactive or inconclusive.

Results for CCOc1ccc(CNC(=O)c2cc3cc(S(=O)(=O)N4CCCCC4)ccc3n2C)cc1 ?
HCMV inh: -68; Sm TGR block: inactive

Results for O=C(O)c1ccc(NCc2ccncc2)cc1 ?
HCMV inh: inactive; Pf growth 96h: inactive; SARS PLpro yeast: inactive; Sm TGR block: inactive; HCV inhibitor: inactive

Results for O=S(=O)(c1ccc(Cl)cc1)N1CCC2(CC1)CO2 ?
HCMV inh: inactive; Pf growth 48h: inconclusive; Pf growth 96h: inactive; SARS PLpro yeast: inactive; Sm TGR block: inactive; HCV inhibitor: inactive

What do the screens show for `CNC(=S)NCCc1cc2c(OC)ccc(OC)c2[nH]c1=O`?
HCMV inh: inactive; Pf growth 48h: inactive; Pf growth 96h: inactive; SARS PLpro yeast: inactive; Sm TGR block: inactive; HCV inhibitor: inactive

What do the screens show for `COC(=O)c1c(NC(=O)COc2ccc(C)cc2Br)sc2c1CCCC2`?
HCMV inh: inactive; Sm TGR block: inactive

How did Cc1ccc(C(=O)Nc2ccc3ccccc3n2)cc1 do in these assays?
HCMV inh: -102; Pf growth 48h: inactive; Pf growth 96h: inactive; SARS PLpro yeast: inactive; Sm TGR block: inactive; HCV inhibitor: inactive

What do the screens show for `COc1ccc(-c2cc(C(C)=O)c(C)n2CCC(=O)Nc2cc(Cl)ccc2C)cc1`?
HCMV inh: inactive; Sm TGR block: inactive

What do the screens show for `CC(Oc1ccc(Br)cc1)C(=O)N1CCc2ccccc21` (configuration not stated)?
HCMV inh: inactive; Pf growth 48h: 1.5µM; Pf growth 96h: inactive; SARS PLpro yeast: inactive; Sm TGR block: inactive; HCV inhibitor: inactive

How did CCNC(=S)N1CCNC(=O)C1CC(=O)OC (configuration not stated) do in these assays?
HCMV inh: -72; Pf growth 48h: inactive; Pf growth 96h: inactive; SARS PLpro yeast: inactive; Sm TGR block: inactive; HCV inhibitor: inactive

What do the screens show for `O=C(C1=C[C@@H](c2ccc(Br)cc2)C[C@@H](OCCCCO)O1)N1CCN(Cc2ccccc2)CC1`?
HCMV inh: -94; Pf growth 48h: 8.3µM; Pf growth 96h: 12µM; SARS PLpro yeast: inactive; Sm TGR block: 20µM; HCV inhibitor: inactive

How did Cc1ccc(C(=O)N2c3ccc(F)cc3CCC2C)o1 (configuration not stated) do in these assays?
HCMV inh: inactive; Pf growth 48h: inconclusive; Pf growth 96h: inconclusive; SARS PLpro yeast: inactive; Sm TGR block: inactive; HCV inhibitor: inactive

Results for CN(CC(=O)Nc1n[nH]c(=S)s1)S(=O)(=O)c1cccc2cccnc12 ?
HCMV inh: inactive; Pf growth 48h: inactive; Pf growth 96h: 5.22µM; SARS PLpro yeast: inactive; Sm TGR block: inactive; HCV inhibitor: inactive

How did COc1ccc(C=NNC(=O)c2ccccc2NS(=O)(=O)c2cccs2)cc1O do in these assays?
HCMV inh: inactive; SARS PLpro yeast: inactive; HCV inhibitor: inactive

Results for N#CC(c1ccc(Cl)cc1)c1ccc(Cl)nn1 (configuration not stated) ?
HCMV inh: -82; Pf growth 96h: inconclusive; SARS PLpro yeast: inactive; Sm TGR block: inactive; HCV inhibitor: inactive

How did CCc1ccc(-c2nc(CN3CCCC(C(=O)N4CCN(c5cc(Cl)ccc5C)CC4)C3)c(C)o2)cc1 (configuration not stated) do in these assays?
HCMV inh: -86; Sm TGR block: inactive

What do the screens show for `Cn1cnc2c1c(=O)n(Cc1cccc(Cl)c1)c(=O)n2C`?
HCMV inh: inconclusive; Pf growth 96h: inactive; SARS PLpro yeast: inactive; Sm TGR block: inactive; HCV inhibitor: inactive

Results for Cc1cccn2c(CN3CCNC(=O)CC3)c(C(=O)N(C)CCc3ccccc3)nc12 ?
HCMV inh: inactive; Pf growth 48h: inactive; Pf growth 96h: 1.9µM; SARS PLpro yeast: inactive; Sm TGR block: inactive; HCV inhibitor: inactive

What do the screens show for `CCOC(=O)C1(CC)NC(c2ccc(OC)cc2OC)C2C(=O)N(C)C(=O)C21` (configuration not stated)?
HCMV inh: inactive; Pf growth 48h: inactive; Pf growth 96h: inconclusive; SARS PLpro yeast: inactive; Sm TGR block: inactive; HCV inhibitor: inactive

What do the screens show for `O=C(CCCN1C(=O)/C(=C/c2cccs2)SC1=S)Nc1ccccn1`?
HCMV inh: -97.6; Pf growth 48h: inconclusive; Pf growth 96h: inactive; SARS PLpro yeast: inactive; Sm TGR block: inactive; HCV inhibitor: inactive

Screening data deposited in PubChem by National Center for Advancing Translational Sciences (NCATS).
